# Source: PubChem BioAssay (NCI)
# Compounds without any hit were thinned out: in the full panel of roughly 83,000, 20% have a hit.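 Cells were grown in 96-well plates and exposed to the test compound at a single concentration for 48 hours; results are reported as percent growth, with values below 10 considered active.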 Unmarked numbers belong to inactive results. Active and inactive are the calls of the source.
# Legend:
# Test in all cases: NCI-60 one-dose screen, 48 h (100 = growth as untreated, 0 = no growth, -100 = all killed)
# SK-MEL-2 melanoma = settings: 10 µM unless noted
# EKVX NSCLC = settings: 10 µM
# SN12C renal = settings: 10 µM unless noted
# UO-31 renal = settings: 10 µM unless noted
# TK-10 renal = settings: 10 µM unless noted
# ACHN renal = settings: 10 µM unless noted
# A498 renal = settings: 10 µM unless noted
# CCRF-CEM leukemia = settings: 10 µM
# MOLT-4 leukemia = settings: 10 µM unless noted
Compound,growth (SK-MEL-2 melanoma),growth (EKVX NSCLC),growth (SN12C renal),growth (UO-31 renal),growth (TK-10 renal),growth (ACHN renal),growth (A498 renal),growth (CCRF-CEM leukemia),growth (MOLT-4 leukemia)
COc1ccc(/C=C(/C(=O)N2CCCCC2)c2cc(OC)c(OC)c(OC)c2)cc1,28.5%,42.5%,39.2%,48.2%,77.3%,49%,-2.33% (active),14.1%,30.9%
COc1cc(CNC(=O)CCCC/C=C/C(C)C)ccc1OCc1nnc(Nc2ccccc2F)o1,111%,77.1%,70.5%,52.8%,97.7%,56.1%,92.5%,83%,82%
COc1cc(/C=C/C(=O)/C=C(/C=C/c2ccc(OC(C)=O)c(OC)c2)OB(F)F)ccc1OC(C)=O,86.9%,76.1%,42.3%,47%,80.7%,26.5%,–,1.09% (active),3.59% (active)
CC(C)CSc1nc(-c2ccc(F)cc2)c(C#N)c(N2CCCCC2)n1,85.5%,93.4%,105%,95.3%,91.4%,98.8%,–,94.4%,95.3%
NC(N)=N/N=C/c1cccc(Br)c1,103%,103%,101%,79.5%,100%,108%,–,101%,91.2%
CC(C)(C)C(=O)OCOP(=O)(OCOC(=O)C(C)(C)C)C1CC(O)N(O)C1=O (configuration not stated),45.9%,66%,11.6%,18.6%,63.6%,42.7%,–,4.09% (active),24.5%
CC(=O)CCS(=O)c1ccccc1 (configuration not stated),97.1%,106%,98.6%,85.8%,89%,112%,–,101%,98.3%
Cc1c(Cc2ccccc2)c(=O)oc2c(C)c(OCC(=O)n3nc(C#N)cc3N)ccc12,98.9%,97.7%,102%,75.6%,123%,93.6%,126%,99.6%,98.5%
CCCCN(CCCC)CCCNc1c2c(nc3ccc(Cl)cc13)CCCC2,101%,95.5%,93.2%,72.7%,86.3%,102%,–,98.1%,94.9%
O=C(/C=C1\C(=O)N(Cc2ccc([N+](=O)[O-])cc2)c2ccccc21)c1ccc(OCCN2CCCCC2)cc1,-29.1% (active),1.78% (active),-67% (active),-97.1% (active),-81.4% (active),-98.6% (active),56.6%,–,-26.5% (active)
CC(=O)/C(=C\c1c(-c2ccccc2)[nH]c2ccccc12)S(=O)(=O)c1ccccc1,-27.9% (active),27.9%,5.37% (active),14%,10.2%,28.2%,41.4%,–,-35.5% (active)
COc1ccc(/C=C2\SC(=O)N(Cc3cc(=O)oc4ccc(OC)cc34)C2=O)cc1,99.9%,79.3%,90.7%,70.6%,97.8%,92.7%,93.5%,77.2%,85.1%
N=C(N)N=Nc1ccc(NN=C(N)N)c2ccccc12,104%,116%,73.2%,69.6%,108%,105%,–,101%,97.1%
Cc1cc2c(-c3nc4ccccc4[nH]3)c(O)c(O)cc2c(O)c1-c1c(C)cc2c(-c3nc4ccccc4[nH]3)c(O)c(O)cc2c1O,7.6% (active),8.33% (active),9.17% (active),-30.6% (active),-6.24% (active),1.78% (active),-3.57% (active),3.98% (active),2.22% (active)
N/C(=N\O)c1ccncc1,100%,98.9%,106%,88%,95.8%,103%,–,106%,114%
COc1ccc(/C=N/c2cc(C(C)(C)C)nn2-c2ccccc2)cc1,124%,104%,102%,94.5%,117%,95.7%,103%,–,96%

Compound,growth (SK-MEL-2 melanoma),growth (EKVX NSCLC),growth (SN12C renal),growth (UO-31 renal),growth (TK-10 renal),growth (ACHN renal),growth (A498 renal),growth (CCRF-CEM leukemia),growth (MOLT-4 leukemia)
COc1ccc(-c2nc(SCC(C)C)nc(Nc3ccc(C(=O)O)cc3)c2C#N)cc1,57.9%,90.7%,102%,92.9%,88.5%,89.5%,–,89.2%,82.7%
COc1ccccc1Nc1nnc(COc2ccc(CNC(=O)CCCC/C=C/C(C)C)cc2OC)o1,102%,85%,105%,75.2%,103%,95.7%,103%,92%,76.7%
CC[C@H](Nc1ncnc2nc[nH]c12)c1nc2cccc(NCc3ccc(C(=O)NO)o3)c2c(=O)n1-c1ccccc1,102%,110%,95.2%,79%,84.1%,97.3%,97%,88.7%,97.8%
CCOc1ccccc1/C=N\N=C(N/N=C/c1ccccc1OCC)N/N=C/c1ccccc1OCC,4.07% (active),14.2%,15.4%,-8.3% (active),27.8%,9.67% (active),–,16.7%,27.7%
CCCCCCCCCCN1CC2CCCCC2C1 (configuration not stated),95.2%,63%,75.7%,65.5%,81.4%,80.1%,–,46.1%,50.2%
COc1ccc(CN2C(=O)/C(=C\C(=O)c3ccc(OCCN4CCCC4)cc3)c3ccccc32)cc1,103%,96.4%,49.8%,56.5%,109%,69.9%,88.8%,2.08% (active),5.57% (active)
Cc1ccc(CC(=O)O)c(C)c1,95.5%,109%,99.4%,91.4%,88.3%,110%,–,101%,105%
COC1=C(OC)C(=O)c2ccccc2C1=O,107%,97.8%,108%,78.6%,115%,92%,–,61.6%,–
O=C(O)c1ccc(-c2nn(-c3ccc(C(=O)O)cc3)cc2CNc2ccc(Br)cc2)cc1,94.4%,101%,111%,87.7%,98.4%,102%,–,101%,118%
CCN(CCO)CCNc1ccc(C)c2sc3cc(OC)ccc3c(=O)c12,99.1%,86.4%,55.9%,49.4%,79.3%,36.8%,–,47.9%,21.7%
C=CCNC(=S)NNc1ccc([N+](=O)[O-])cn1,94.4%,99.9%,100%,83.7%,104%,104%,–,71.2%,99.4%
NNC(=S)N1N=C(c2cc3ccccc3o2)CC1c1c[nH]c2ccccc12 (configuration not stated),60.1%,35.2%,56.9%,24%,80.1%,24%,90.2%,7.46% (active),10.2%
N=C(N)N=Nc1ccc(NN=C(N)N)cc1,105%,36.3%,89%,53.6%,103%,88.2%,–,96.3%,105%
CCCCCCNC(=O)Oc1ccc(/C(=C(/C)Cc2ccc(OC)cc2)c2ccc(OCCN3CCCCC3)cc2)cc1,101%,81.9%,80.1%,58.5%,89.8%,99.5%,–,72%,69.3%
COc1ccc(CN2C(=O)/C(=C\C(=O)c3ccc(OCCN4CCCCC4)cc3)c3ccccc32)cc1,97.4%,87.6%,26.3%,39.3%,113%,48.7%,88.4%,8.94% (active),3.78% (active)
